Results filed as inconclusive are left out. Active and inactive are the calls of the source. Calls come from the whole dose curve; as a rule, active = well fitted inhibition curve with a large enough effect in the repeat runs; inconclusive = weak or mixed curves; inactive = flat fitted curve, though single readings scatter.
% is set by controls: 0 for no effect and ±100 for the full control effect; potency is the fitted concentration of half-maximal effect.

Chain of Cytochrome P450 2D6 (Homo sapiens) (P10635 whole entry, looked up): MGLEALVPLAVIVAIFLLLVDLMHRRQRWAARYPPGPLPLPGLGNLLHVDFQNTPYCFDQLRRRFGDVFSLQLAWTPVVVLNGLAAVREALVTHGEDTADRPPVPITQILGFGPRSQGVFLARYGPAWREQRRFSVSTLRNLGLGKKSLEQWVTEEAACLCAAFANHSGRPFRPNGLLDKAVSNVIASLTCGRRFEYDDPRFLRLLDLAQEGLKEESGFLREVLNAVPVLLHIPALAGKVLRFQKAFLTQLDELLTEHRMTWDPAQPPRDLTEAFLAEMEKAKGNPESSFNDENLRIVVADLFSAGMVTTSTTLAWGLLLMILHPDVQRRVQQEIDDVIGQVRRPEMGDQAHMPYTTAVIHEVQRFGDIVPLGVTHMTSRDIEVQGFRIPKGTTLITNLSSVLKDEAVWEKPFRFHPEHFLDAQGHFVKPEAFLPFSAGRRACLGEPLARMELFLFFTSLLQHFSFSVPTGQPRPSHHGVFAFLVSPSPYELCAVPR

For this experiment, the target named is Cytochrome P450 2D6 (Homo sapiens) (UniProt P10635). As to the kind of experiment: Cytochrome P450 family 2 subfamily D member 6 (CYP2D6) small molecule antagonists: luciferase biochemical (cell-free) qHTS assay (AID 1645840). Note: nearly all actives have a fitted effect of over 55% in size. The settings on record: P450-Glo CYP2D6 enzyme, luciferin luminescence, 1 h; series mostly up to 57.4 µM; activity change, negative = inhibition: at the top concentration. An outline of the steps:
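P450-Glo CYP2D6 system: proluciferin substrate converted by enzyme to luciferin, read by luminescence proportional to activity. Enzyme-substrate mix with compound 10 min at room temperature, then NADPH regeneration 1 h before detection reagent.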
(qHTS replaces the single test concentration by a dilution series.)
As for `C[N+]1(C)[C@@H]2CC[C@H]1CC(OC(=O)C(CO)c1ccccc1)C2` (stereo partly specified), the “activity change, negative = inhibition” value is -21.7% (inactive).
For the compound `COc1cc(C[C@@H](C)N)c(OC)cc1C`, the Potency was 38.1 µM (active).
For the compound `OC(O)C(Cl)(Cl)Cl`, the “activity change, negative = inhibition” value is 2.77% (inactive).
Same read-out and setting: for `C1CN2CCC1CC2` the value was 17% (inactive); for `O=C(CCCCl)c1ccc(F)cc1`, -0.875% (inactive); for `c1ccc2nc(N3CCNCC3)ccc2c1`, -17.3% (inactive).
Consider `CC(C)[N+](C)(CCC(C(N)=O)(c1ccccc1)c1ccccc1)C(C)C`, for which the Potency is 1.95 µM (active).
In the case of `CCOC(=O)NC(O)C(Cl)(Cl)Cl` (stereo unspecified), the “activity change, negative = inhibition” value was 7.4% (inactive).
Same read-out and setting: next, `CC(C)C(Br)C(=O)NC(N)=O` (stereo unspecified): 7.01% (inactive).
`COc1ccc(OC)c(CC(C)N)c1` (stereo unspecified): the Potency was 6.05 µM (active).
On the same count and under the same terms, for `COc1cc(N)c(Cl)cc1C(=O)NC1CN2CCC1CC2` (stereo unspecified) the value was 15.5 µM (active).
Still for that read-out and setting: for `N#Cc1nn(-c2c(Cl)cc(C(F)(F)F)cc2Cl)c(N)c1S(=O)C(F)(F)F` (stereo unspecified) the value was 3.89 µM (active); for `CCN(CC)CCOC(=O)C(C)(c1ccccc1)c1ccccc1`, 1.38 µM (active).
In the case of `CCOC(=O)c1cncn1C(C)c1ccccc1` (stereo unspecified), the “activity change, negative = inhibition” value was 2.22% (inactive).
On the same count and under the same terms, for `CC[C@H]1C[C@H]2[C@@H]3CCC4=CC(=O)CC[C@@H]4[C@H]3CC[C@]2(C)[C@H]1O` the value was -7.52% (inactive).
`C#C[C@]1(O)CC[C@H]2[C@@H]3CCC4=CC(=O)CCC4=C3C=C[C@@]21CC`: the Potency is 0.977 µM (active).
Regarding `CCOC(=O)NC(C)(C)Cc1ccc(Cl)cc1`, the “activity change, negative = inhibition” value was -22.6% (inactive).
On the same count and under the same terms, next, `COCC(=O)N(c1c(C)cccc1C)C(C)C(=O)OC` (stereo unspecified): 4.78% (inactive).
Still for that read-out and setting: for `ClC1=C(Cl)C2(Cl)C(CBr)CC1(Cl)C2(Cl)Cl` (stereo unspecified) the value was 13.9% (inactive).
As to `CC(Cc1ccccc1)NCc1ccccc1Cl` (stereo unspecified), the Potency was 0.155 µM (active).
As for `CC(Cc1ccc2c(c1)OCO2)NO` (stereo unspecified), the Potency was 61.1 µM (active).

The values are drawn from PubChem BioAssay (NCATS).
